Results taken from PubChem BioAssay (NCI).
Compounds without any hit were thinned out: in the full panel of roughly 83,000, 20% have a hit.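 Step 1: grow cells in 96-well plates. Step 2: add test compound at a single concentration. Step 3: incubate 48 h. Step 4: record percent growth.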 Unmarked numbers belong to inactive results. The source made the active and inactive calls. The calls were made as follows: active = growth percent below 10; inactive = the rest.

Tests used:
Assay in all cases: NCI-60 one-dose screen, 48 h (100 = growth as untreated, 0 = no growth, -100 = all killed)
Conditions in all cases: 10 µM unless noted
HCT-15 colon = test system: HCT-15 colon
HT29 colon = test system: HT29 colon
SNB-75 CNS = test system: SNB-75 CNS
SNB-19 CNS = test system: SNB-19 CNS
U251 CNS = test system: U251 CNS
PC-3 prostate = test system: PC-3 prostate
SK-MEL-5 melanoma = test system: SK-MEL-5 melanoma
UACC-62 melanoma = test system: UACC-62 melanoma
LOX IMVI melanoma = test system: LOX IMVI melanoma
SK-MEL-28 melanoma = test system: SK-MEL-28 melanoma
SK-MEL-2 melanoma = test system: SK-MEL-2 melanoma
SN12C renal = test system: SN12C renal
UO-31 renal = test system: UO-31 renal
TK-10 renal = test system: TK-10 renal
ACHN renal = test system: ACHN renal
CAKI-1 renal = test system: CAKI-1 renal
A498 renal = test system: A498 renal
CCRF-CEM leukemia = test system: CCRF-CEM leukemia
MOLT-4 leukemia = test system: MOLT-4 leukemia
EKVX NSCLC = test system: EKVX NSCLC

Row | Structure (SMILES) | growth (HCT-15 colon) | growth (HT29 colon) | growth (SNB-75 CNS) | growth (SNB-19 CNS) | growth (U251 CNS) | growth (PC-3 prostate) | growth (SK-MEL-5 melanoma) | growth (UACC-62 melanoma) | growth (LOX IMVI melanoma) | growth (SK-MEL-28 melanoma) | growth (SK-MEL-2 melanoma) | growth (SN12C renal) | growth (UO-31 renal) | growth (TK-10 renal) | growth (ACHN renal) | growth (CAKI-1 renal) | growth (A498 renal) | growth (CCRF-CEM leukemia) | growth (MOLT-4 leukemia) | growth (EKVX NSCLC)
1 | CN1CCN(CC(=O)N2c3cccc4cccc(c34)N(C(=O)CN3CCN(C)CC3)C2c2cn(-c3ccccc3)nc2-c2cccc([N+](=O)[O-])c2)CC1 | -13.6% (active) | -33.5% (active) | 65% | 24.9% | -64.4% (active) | 22.6% | -97.8% (active) | -83.6% (active) | -93.8% (active) | -89.5% (active) | -47.6% (active) | -21.5% (active) | 26.2% | -19.4% (active) | -31.1% (active) | 14.4% | 44.6% | -32% (active) | -11.6% (active) | –
2 | COc1ccc(OC)c(/C=C/C(=O)N/N=C/c2ccc(Cl)cc2)c1 | 29.4% | 6.49% (active) | 44% | 22.6% | 18.4% | 26.2% | 30.6% | 42.1% | 36.7% | 38.8% | 22.3% | 46.2% | – | 51% | 48.4% | 41.8% | 12.5% | 13.7% | 26.3% | 43.1%
3 | Cc1nn(-c2ccccc2)c(-n2ccnc2)c1/C=N/Nc1nc(-c2ccc(F)cc2)cs1 | 76.8% | 81.2% | 73.7% | 87.1% | 74.4% | 65.5% | 31.4% | 74.9% | 83.7% | 97.6% | 98.1% | 80.3% | 51.2% | 98.3% | 78.9% | 80% | 71.8% | 70.1% | 48.3% | –
4 | CCN(CC)CCNc1nc2ccccc2c2c(=O)c3cc(Cl)ccc3sc12 | 39.8% | 18.3% | 29.6% | 69.5% | 39.7% | 56.7% | 74.4% | 65.4% | -58.8% (active) | 98.1% | 89% | 66.7% | – | 80.1% | 47.6% | 22.6% | -7.91% (active) | 7.05% (active) | 25.1% | 74.9%
5 | COc1cccc(/C=C2\C=C(c3ccccc3)N(Cc3ccccc3)C2=O)c1 | 38% | 82.2% | 51.4% | 79.6% | 56.4% | 33.9% | 34.8% | 38% | 49.2% | 79.9% | 72.6% | 43.6% | – | 88.5% | 48% | 55.1% | 16% | 62.2% | 59.1% | 39.3%
6 | CCn1cnc2c1c(=O)[nH]c(=O)n2CC1CCC(CNS(=O)(=O)c2ccc(OC3CCOCC3)c(F)c2)CC1 (centres undefined) | 86.6% | 37.8% | 7.93% (active) | 59% | 67.9% | 45.9% | 60.1% | 24.1% | 38.4% | 64.1% | 74.8% | 62.9% | 55.2% | 33.7% | 72.2% | 46.2% | 67.1% | 52.6% | 63% | –
7 | COc1ccc2c(c1OC)C(=O)O[C@H]2[C@H]1c2c(cc3c(c2OC)OCO3)CCN1C | 95.6% | 104% | 88.5% | 103% | 97.2% | 90.1% | 96.2% | 109% | 90.2% | 100% | 106% | 100% | 85.9% | 122% | 95.8% | 80.3% | 93.1% | 101% | 116% | –
8 | Cc1ccc(-c2nc(N3CCN(CC(=O)Nc4ccc(Cl)c(C(F)(F)F)c4)CC3)c3ccccc3n2)cc1 | 79.1% | 89.8% | 81.2% | 98.8% | 93.2% | 79.1% | 103% | 83% | 92.1% | 105% | 110% | 94.6% | 65.6% | 101% | 95% | 80.2% | 74.6% | 89.5% | 62.6% | –
9 | COc1cc2oc(-c3ccc(O)cc3)cc(=O)c2c(O)c1-c1c(OC)cc(O)c2c(=O)cc(-c3ccc(O)cc3)oc12 | 30.4% | 12.1% | -2.61% (active) | 17.8% | 19.2% | 72.3% | -49.5% (active) | -26.3% (active) | 18.2% | 18.3% | 51.9% | 15.8% | – | 75.3% | 49.4% | 26.9% | 83.9% | 44.9% | 32.6% | 85.5%
10 | COc1ccc(CNC(=O)[C@H](O)[C@@H](N)Cc2ccccc2)cc1 | 107% | 103% | 86% | 102% | 101% | 108% | 105% | 96.6% | 97.6% | 107% | 123% | 97.5% | – | 102% | 107% | 90.7% | 90.8% | 102% | 107% | 99.8%
11 | NCCNc1nc2ccccc2c2c(=O)c3cccc(F)c3sc12 | 36.5% | 16.4% | 88% | 56.8% | 43.9% | 62.9% | 88.2% | 95.9% | 46.6% | 106% | 102% | 47.5% | 40.7% | 71.7% | 34.2% | 39.6% | 59.7% | 34.5% | 7.98% (active) | –
12 | CN1CCN(c2ccc(-c3ccc4ncc(C#N)c(Nc5ccc(F)c(Cl)c5)c4c3)cc2)CC1 | -12.9% (active) | 18.2% | 75.5% | 72.7% | 50% | 45.8% | 58.1% | 69.7% | 43% | -43.1% (active) | 48.3% | 59.9% | – | 36.3% | 18.9% | 33.8% | -7.38% (active) | 13.1% | 35.7% | 54.4%
13 | CCN1C(=O)N(CC)C2Nn3c(s/c(=C4\C(=O)N(CC(C)C)c5ccccc54)c3=O)=NC21 (centres undefined) | 27.3% | 86.4% | 14.1% | 54.7% | 36.3% | 38.1% | 39.9% | 45.3% | 54.2% | 66% | 66.4% | 48.9% | 49.8% | 13.1% | 52.5% | 34.1% | -6.38% (active) | 42.6% | 48.7% | –
14 | COc1cccc2nc3n(c12)C(c1c(F)cccc1F)SC3 (centres undefined) | 101% | 100% | 96% | 101% | 92.5% | 80.6% | 86% | 77.5% | 93.1% | 112% | 86.2% | 100% | – | 115% | 92.7% | 106% | 103% | 89.5% | 87% | 101%
15 | OC(COc1ccccc1Cl)CN1CCN(c2cccc(Cl)c2)CC1 (centres undefined) | 97.2% | 99.2% | 104% | 97.6% | 97.6% | 84.4% | 102% | 98.5% | 91.6% | 107% | 106% | 104% | 83.1% | 107% | 101% | 99.1% | 108% | 113% | 107% | –
16 | Cc1cc2nc3cc(C)c(N)cc3[n+](-c3ccccc3)c2cc1N | 111% | 85.3% | 52.1% | 23.3% | 19.4% | 42.5% | 20.7% | 53.1% | 67% | 80.7% | 82.8% | 13.9% | 84.2% | 93.8% | 89.1% | 97.5% | 85.7% | 58.3% | 52.8% | –
